Assay outcomes: PubChem BioAssay, National Center for Advancing Translational Sciences (NCATS)
CHX counter: counter-screen hit for Shiga toxin inhibitors, cycloheximide; max response, %; 300,000 compounds, 12% hits; AID 2314; cell reporter, cycloheximide protein synthesis inhibition counterscreen; in the data active = max response mostly above about 13%, no sharp cut-off; inactive = mostly below about 14%; note: read at 38.3 µM for the half of the compounds with a filed dose; 0% is about no effect
Shiga inhibitor: inhibitors of Shiga toxin in Vero cells. 290,000 compounds, 9.2% hits. AID 2315. Vero cells, Shiga toxin protein synthesis inhibition reporter. inhibition, % at 38.7 µM; in the data active = inhibition mostly above about 28%, no sharp cut-off; inactive = mostly below about 43%; note: 0% is about no effect
Pf growth 96h: P. falciparum growth inhibition at 96 hours. P. falciparum luciferase reporter growth, 96 h. Potency, µM (highest dose often 28.7 µM), without a hit: at the highest dose activity change, negative = inhibition, usual class: inhibitors. 320,000 compounds, 6.9% hits. AID 504834; note: potency is the fitted concentration of half-maximal effect; % is set by controls: 0 for no effect and ±100 for the full control effect
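Two-generation exposure (96 h) targets delayed-death phenotype. Reporter parasites carrying integrated firefly luciferase, in red cells at 2% hematocrit and 0.05% parasitemia final, kept at 37 C, 5% CO2; luminescence loss indicates inhibition.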
MARV entry inh: inhibitors of Marburg virus binding or cell entry. Marburg virus pseudotyped entry inhibition, cell reporter. Potency, µM (doses to about 37.8 µM), without a hit: top-dose activity change, negative = inhibition, hits mostly inhibitors. 300,000 compounds, 1.8% hits. AID 540276; calls by dose curve; tested in HEK293 cells; note: potency is the fitted concentration of half-maximal effect; % is set by controls: 0 for no effect and ±100 for the full control effect
LASV entry inh: Lassa virus entry inhibition; 300,000 compounds, 1.2% hits; Lassa virus pseudotype entry inhibition, cell reporter; Potency, µM (doses to about 37.9 µM), inactives show at the top dose activity change, negative = inhibition, hits mostly inhibitors; calls by dose curve; tested in HEK293 cells; note: potency is the fitted concentration of half-maximal effect; % is set by controls: 0 for no effect and ±100 for the full control effect; nearly all actives have a fitted effect of over 50% in size
Pf growth 48h: inhibits P. falciparum growth in the first generation, 48 h | P. falciparum luciferase growth in erythrocytes, 48 h | Potency, µM (titrated, usually from 28.7 µM), for the others: top-dose activity change, negative = inhibition, usual class: inhibitors | 310,000 compounds, 5.9% hits | AID 504832; note: potency is the fitted concentration of half-maximal effect; % is set by controls: 0 for no effect and ±100 for the full control effect
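First compound was added to culture medium, then infected red cells at 0.1% parasitemia and 2% hematocrit (final). After incubation at 37 C under 5% CO2, luciferase detection reagent was dispensed and light output recorded.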
* marks the source's active call; other numbers are inactive results; ? = inconclusive; . = not tested or not shown; [ ] = remark or other dose. In the library only some 19% were active in any assay of this set; here they are far more common. Unless noted, calls come from the whole dose curve; as a rule, active = well fitted inhibition curve with a large enough effect; inconclusive = small, poorly fitted or top-dose-only effect, or another doubt; inactive = no such curve, though single readings can be large or run the other way.

SMILES | CHX counter | Shiga inhibitor | Pf growth 96h | MARV entry inh | LASV entry inh | Pf growth 48h
CCOC(=O)CNc1nc(Cl)nc(N2CCCCC2)n1 | 12.3* | 61.2 | 7.5% | . | . | 6.7%
Cc1ccc(C)c(N2CCN(C(=O)c3cc4ccccc4oc3=O)CC2)c1 | -1.6 | -5.3 | 9.28µM* | . | . | .
O=C(COc1ccc(Cl)cc1)NNC(=O)c1ccccc1C(=O)O | -3.9 | -20.9 | ? | 21.2% | -0.2% | 8.3%
CCCCNC(=O)Nc1c(C(=O)OCC)[nH]c2ccccc12 | -1.0 | 9.8 | 8.28µM* | 47.4% | 1.0% | 5.9%
COc1cccc(C(=O)Nc2ccc(F)cc2F)c1 | 39.2* | 59.1* | 417.6% | 19.9% | -8.1% | 353.2%
Nc1ccc(Br)cc1-c1nc2ccccc2[nH]c1=O | 20.4 | 75.0* | 1.5% | . | . | 31.8%
Clc1ccc(-c2nnc(CCc3ccccc3)o2)c(Cl)c1 | 41.5* | 89.6* | 199.8% | -5.6% | ? | 76.2%
N#CC1(NC(=O)CSc2nnc(C3CC3)n2C2CC2)CCCCC1 | . | . | -17.8% | . | . | -20.4%
Cc1cccc(NC(=O)CCC2CCN(Cc3nccs3)CC2)c1 | 8.5 | 26.6 | 9.28µM* | . | . | -25.1%
Cc1nnc(SCc2ccc(Cl)c(Cl)c2)s1 | 13.9* | 21.8 | -86.0% | -9.5% | 13.0% | 32.0%
COc1cc(-c2cc(C(=O)Nc3ccc(S(=O)(=O)Nc4ncccn4)cc3)c3ccccc3n2)cc(OC)c1OC | 5.4 | 9.5 | 7.38µM* | . | . | ?
COc1cc(CN2CCN(C3CCC3)CC2CCO)cc(OC)c1 (centres undefined) | -1.7 | . | -13.8% | -29.5% | 0.7% | 7.5%
CN(C)c1nc(NC(C)(C)C)nc(SCC(=O)Nc2ccccc2)n1 | 6.4 | -0.8 | -4.2% | ? | -16.8% | 14.7µM*
Cc1cccc2c1-c1sc(C(=O)N3CCCCC3)cc1CO2 | 30.2* | 40.5* | ? | . | . | 99.5%
CC(=O)Nc1ccc(S(=O)(=O)NNC(=O)COc2ccc(C)cc2)cc1 | -4.2 | 12.5 | 3.5% | ? | 5.2% | 11.7%
Cc1cc(S(=O)(=O)N2CCCCC2)ccc1OCC(=O)N1CCCC1 | -3.5 | 7.1 | ? | 3.8% | 9.2% | -21.4%
Cc1sc2ncnc(N3CCC(C(=O)NNC(=O)COc4ccccc4F)CC3)c2c1C | . | . | ? | -20.6% | -6.3% | ?
Cc1c(Cl)cccc1NC(=O)c1ccco1 | 10.0 | . | ? | -0.6% | ? | 31.1%
CCOC(=O)/C(C#N)=C/c1c(N2CCN(c3cccc(Cl)c3)CC2)nc2c(C)cccn2c1=O | 11.8 | -2.5 | ? | . | . | ?
COc1ccc(NC(=O)CC2CCCCC2)cc1OC | 26.8* | 35.6 | 2.62µM* | 2.1% | 27.9% | 3.29µM*
CC(=O)Nc1nnc(-c2ccc3c(c2)CCCC3)o1 | 46.4* | 65.2* | ? | . | . | .
Cc1ccc(C)c(C(=O)Nc2nc3ccccc3[nH]2)c1 | 23.7 | 61.2* | 52.9% | -15.5%[46.1 µM] | . | 42.6%
CCOC(=O)c1[nH]c2ccccc2c1NC(=O)NC(C)C | -0.6 | 10.6 | 22.0% | 1.7%[46.1 µM] | -10.9% | -3.8%
O=C(Nc1ccccc1Cl)Nc1cccnc1Cl | 15.3 | 25.4 | ? | -17.6%[46.1 µM] | 2.2%[46.1 µM] | 14.2%
CSc1nc(SC(C)C(=O)O)c2c3c(sc2n1)COC(C)(C)C3 (centres undefined) | 1.3 | -2.9 | 4.7% | -14.4%[46.1 µM] | 13.9%[46.1 µM] | -4.2%
SMILES | CHX counter | Shiga inhibitor | Pf growth 96h | MARV entry inh | LASV entry inh | Pf growth 48h
c1ccc(CCNc2nc(-c3ccncc3)cs2)cc1 | 29.0* | 51.9 | 32.6% | -13.7% | -17.7% | 86.9%
O=C1c2ccccc2C(=O)N1c1cccc(-c2csc(Nc3ccc4c(c3)OCO4)n2)c1 | 20.4* | 70.8* | 10.4µM* | -1.1% | . | 17.8%
Cc1ccc(C)c2c1c1ccccc1n2C | 19.7* | 41.6 | 7.5% | 7.1%[46.1 µM] | -1.4% | 38.2%
CCOc1cccc2cc(C(=O)N3CCc4ccccc4C3)c(=O)oc12 | 0.8 | -4.2 | 5.2% | 17.6% | 0.0% | 11.7%
CC1CCN(C(=O)CNC(=O)c2cccc(OC(F)F)c2)CC1 | 18.3* | 48.8* | 13.5% | 19.3% | 2.6% | 57.9%
O=C1COc2ccc(C(=O)COC(=O)c3ccco3)cc2N1 | 27.1* | 42.2* | 56.2% | . | . | ?
Cc1cc(C)c2c(n1)nn1c(NCCOCCO)cc(C)nc21 | 0.3 | 28.6 | . | 3.7% | 0.1% | 1.9%
C=CCn1cc(C(=O)NCCOC)c(=O)c2cc(S(=O)(=O)N(CC)CC)ccc21 | -0.9 | 1.5 | . | 2.1% | 11.6µM* | -19.3%
Cn1ncc(N=Cc2c(O)ccc3ccccc23)c1C(=O)N1CCOCC1 | . | . | . | -11.4% | 1.8% | .
O=C(C1CC(c2ccc(F)cc2)=NO1)N1CCC2(CC1)OCCO2 (centres undefined) | 45.1* | 71.2* | . | ? | ? | .
Cc1cc([N+](=O)[O-])cc2c1NC(=O)C2(O)N1CCCCCC1 (centres undefined) | -3.5 | -15.0 | 10.4µM* | -12.8% | -11.8% | -1.4%
O=[N+]([O-])c1ccc(CN2CCN(c3ccccc3)CC2)o1 | -3.0 | . | -25.2% | 2.7%[46.1 µM] | 11.6%[46.1 µM] | 14.0%
